This note sets out measurements from ChEMBL document CHEMBL4513216, “Probing the Open Global Health Chemical Diversity Library for Multistage-Active Starting Points for Next-Generation Antimalarials” (ACS Infect Dis, 2020).

SMILES strings stand for the structures. The campaign covered roughly 69,000 compounds. About 8,600 (12%) showed an effect of 50% or more. The sample as a whole holds a higher share of strong results than the screen did.

For the assay, the system named is Plasmodium berghei. Nature of the assay: Screen against P. berghei liver stage (PbLuc), transformed with Luciferase, at 10uM. Format: functional, HepG2. To be noted: tested at 10 uM.
As to `CN(C)c1nccnc1C1CCCN(c2cnccn2)C1` (stereo not given), the INHIBITION was 7.75%.
In the case of `COc1ccc2c(c1)C(=O)NC1(CC2)CCN(Cc2ccccc2)C1` (stereo not given) it was 41.3%; in that of `CC(O)C1CCN(C(=O)CCOc2ccccc2F)CC1` (stereo not given), -17.8%.
In the case of `O=C1CCSCC(C(=O)NCc2nc(-c3ccccc3)no2)N1` (stereo not given) it was 14.3%; in that of `Cn1cccc1C(=O)N1CCC2(CC1)CCN2S(C)(=O)=O`, 20.1%; in that of `Cc1cc(N(C)C)nc(C2COCCN2Cc2cc(C)on2)n1` (stereo not given), 44.8%.
Regarding `Cc1ccc(NC(=O)NCCn2cnc(C)c(C)c2=O)cc1F`, the INHIBITION amounted to -16.4%.
In the case of `c1cncc(C[C@@H]2CC[C@H](CN3CCCOCC3)O2)c1` it was -13.1%; in that of `COCCNc1ccccc1CNC(=O)NCc1ccc(C)s1`, 64.1%.
The value for `CN1CCC2(C=C(C(=O)N(C)C)c3ccccc32)CC1` was 63.8%.
In the case of `CC(O)CN1CCC(=O)N(Cc2ccccc2)Cc2ccccc21` (stereo not given) it was 28.3%; in that of `Cc1cnccc1CN1CC[C@@](C)(O)[C@H](Oc2ccccc2)C1`, 39.2%.
For `CC1CCC(NCCNC(=O)c2cccs2)CC1` (stereo not given), the INHIBITION came to 5.11%.
In the case of `CCC(C)NS(=O)(=O)c1ccc(C=Cc2onc(C)c2NC(C)=O)cc1` (stereo not given) it was -9.55%; in that of `COCC(=O)N1C[C@@H](C)[C@](O)(C(C)C)C1`, 46.4%.
Regarding `Cc1cnc2c(c1NCc1ccc3c(c1)OCO3)c(=O)n(C)c(=O)n2C`, the INHIBITION is given as 73.3%.
In the case of `CNc1cc2c(nn1)CCN(C(=O)c1cc(F)cc(F)c1)C2` it was 17.7%; in that of `CCN1Cc2ccccc2CC2(CCN(CC(=O)O)CC2)C1=O`, 37.5%.
Regarding `Cc1cnc(NCCCN2CCc3ccccc32)nc1`, the INHIBITION turned out to be -15.4%.
As to `CN1CC(c2ccccc2)CC12CCN(C(=O)c1cncc(Cl)c1)CC2` (stereo not given), the INHIBITION was determined as 8.47%.
Take `Cc1ccc(NC(=O)Cc2cnc3n(C)c(=O)[nH]c(=O)n23)cc1`: the INHIBITION was 0.207%.
The value for `CCCc1nc(CN2CCCC2c2cnn(C)c2)cs1` (stereo not given) was -32%; that for `CC(C)C1CN(C(=O)c2ccc(C(N)=O)cc2)CCS1` (stereo not given) was 0.139%; that for `COc1cccc(OC2CN(C(=O)c3ccnc(OC)c3)C2)c1` was 49.9%.
The value for `CN(CCSc1ccccc1)C(=O)c1cn2c(n1)CNCC2` was 66.5%.
On to `Cc1cc(C(=O)N2CCc3nnc(N)cc3C2)c(C)n1-c1cccnc1`, for which the INHIBITION is listed as 11.8%.
In the case of `CN(C)CCN1C(=O)CCCC12CCCN(C(=O)c1ccncc1)C2` (stereo not given) it was 5.68%; in that of `O=C(CCC(=O)N1CCC(c2noc3cc(F)ccc23)CC1)NC1CC1`, 10.5%.
`Cc1cccc(C)c1NC(=O)CNC(C)Cc1ccsc1` (stereo not given): the INHIBITION is on record as 34.6%.
In the case of `CCN(CC1CCOCC1)C(=O)CCNC(=O)c1ccccc1F` it was 32.2%; in that of `COC(=O)c1cccc(CN(C)C(C)c2ccccn2)c1` (stereo not given), 14.8%; in that of `O=C(CCc1ccco1)NS(=O)(=O)Cc1ccon1`, 64%.
The value for `O=S(=O)(Cc1ccccc1F)N1CCCC1c1nnc2n1CCCCC2` (stereo not given) was 20.1%; that for `CNC(=O)NCC(CO)Cc1cccc(OC(F)(F)F)c1` (stereo not given) was -10.3%.
In the case of `COc1cccc(CC(=O)NCC(Cc2ccc(F)cc2)C(N)=O)c1` (stereo not given) it was 8.99%.
Take `Cc1cccc(-c2ccc(C(=O)NCC3CCCO3)c(=O)[nH]2)c1` (stereo not given): the INHIBITION is -29.1%.
In the case of `Cc1cnn(CC2CCCN2C(=O)c2ccc3[nH]c(=O)[nH]c3c2)c1` (stereo not given) it was 17.5%.
As to `Fc1cccc(-c2nccnc2C2CCCNC2)c1` (stereo not given), the INHIBITION was determined as 8.72%.
In the case of `Cc1cnn(CC2CCN(CC(O)c3ccccc3)CC2)c1` (stereo not given) it was 33%; in that of `CC(C)Oc1ccccc1OCCN1C(=O)CCNC1=O`, 50.5%.
In the case of `Cc1nc(C#N)c(N2CCC(c3nc(-c4ccccc4)no3)CC2)o1` it was 57.6%; in that of `CC(C)(CNCc1ccc(OCc2cscn2)cc1)C(N)=O`, -47%.
With `O=C(Nc1nc2c(s1)CN(S(=O)(=O)C1CC1)CC2)Nc1ccccc1F`, the INHIBITION amounted to 64.5%.
In the case of `CCc1nc(C)sc1CN1CC[C@](O)(CC)[C@H](O)C1` it was -31.7%; in that of `CCc1ccc2c(C3CN(S(C)(=O)=O)C3)ncn2c1`, 40.8%.
In the case of `Cn1cc(C(=O)NCc2cn3c(n2)CN(Cc2ccccn2)CC3)cn1` it was 53%.
In the case of `Cn1ncc2c1C(COCC1CC1)CN(C(=O)c1ccoc1)C2` (stereo not given), the INHIBITION is listed as 25.6%.
The value for `COCCN1CCOCC12CCN(C(=O)Cc1cccs1)CC2` was 24.9%; that for `CN(Cc1cn2c(n1)CN(CC1CCOC1)CC2)Cc1ccco1` (stereo not given) was 53.2%; that for `O=C(C1CCOCC1)N1CCO[C@@H]2[C@@H](OCc3ccncc3)CC[C@@H]21` was 23.6%.
The value for `Cc1nn(C)c2c(NCCn3cccn3)ncnc12` was -37.2%; that for `Cc1n[nH]c(C)c1Sc1ccccc1NC(=O)CN1CCCC1` was 3.17%; that for `COc1c(C2CCCN2CC(=O)Nc2nc(C)cs2)c(C)nn1C` (stereo not given) was 31.9%.
In the case of `Cc1nn(CN(CC2CCOC2)C2CC2)c(=O)c2ccccc12` (stereo not given) it was 8.86%.
For `Nc1nc2c(c(NC(=O)Nc3ccc(Cl)c(Cl)c3)n1)CCCC2`, the INHIBITION is on record as -10.3%.
Take `O=C(c1cscn1)N1CCC2(CN(Cc3nccs3)C2)C1`: the INHIBITION is on record as 15.9%.
In the case of `Cc1noc(C)c1CN1CCCC1c1c(C)nn(C)c1Cl` (stereo not given) it was -16%; in that of `OC(COc1ccc(F)cc1)CN1CCC(c2ccn[nH]2)CC1` (stereo not given), 37.9%.
The value for `Cc1ccc(CNCc2cc(Br)c3c(c2)OCO3)cc1` was 45.4%; that for `CCC[C@@H]1CN(Cc2ccccc2SC)C[C@H]1NC(C)=O` was -7.53%; that for `Cn1cc(C2CCCN2Cc2csc(Cc3ccccc3)n2)cn1` (stereo not given) was 35.9%.
The value for `Cc1cnc(C(=O)N2CCCn3c(nc(CN(C)C)cc3=O)C2)cn1` was -10.3%; that for `CN(C)CCOCC1CN(C(=O)c2ccsc2)Cc2ccnn2C1` (stereo not given) was -10.3%; that for `CC(C)Sc1ccc(C(C)Nc2nc3c(cnn3C)c(=O)[nH]2)cc1` (stereo not given) was 76.8%.
Consider `Cc1ccc(NC(=O)NC(C)(C)c2noc(C)n2)cc1`, for which the INHIBITION is given as 13.6%.
Turning to `O=C(NCc1ccco1)[C@H]1COC[C@H]2CN(Cc3ccccn3)C[C@H]21`, the INHIBITION came out at 15.9%.
The value for `COc1cc2c(cc1CNC(Cc1cccs1)c1nccs1)OCO2` (stereo not given) was 20.07%; that for `Cc1nn(C)c2nc(-c3ccccn3)nc(NCCC3CCCN3C)c12` (stereo not given) was 11.2%.
The value for `CCc1ccc(CN2CCC3(CC2)NC(=O)CC3c2ccncc2)o1` (stereo not given) was 21.6%; that for `O=C(CN1CCC(Nc2ncccn2)CC1)Nc1ccccc1` was 66.1%.
